One experiment deals with Albumin (Bos taurus) (UniProt P02769). Kind of experiment: bovine serum albumin binders on microarray, profiling panel, artefact control for SMM control protein annotation, biochemical, small-molecule microarray, Alexa647 label, 635/667 nm fluorescence (AID 1118).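 Also: score merges 667 nm emission intensity and signal-to-noise per printed compound spot.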 The note with it: BSA-A647 binding, fluorescence 635 nm, higher = more signal.
The nature of experiment [1]: small-molecule microarray binders of probe aXIP, primary screen, biochemical, NeuroSMM set, 635/667 nm fluorescence (AID 1119).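 Also: probe is the protein aXip251-270 applied at 1 µg/mL to compound-printed slides; binding of probe to printed compounds measured as 667 nm fluorescence plus signal to noise.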 The following applies: higher = more signal, called active from +8 up or from −8 down.
Experiment [2] can be described thus: small-molecule binders of probe aNOTCH3, primary screen, biochemical, small-molecule microarray, 635/667 nm fluorescence (AID 1120).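 Also: probe is a biotin-tagged antibody raised against NOTCH3 rather than NOTCH3 protein; score merges spot fluorescence near 667 nm with spot signal to noise.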 The note with it: higher = more signal.
The nature of experiment [3]: small-molecule binders of probe aNOTCH2, primary screen, biochemical, small-molecule microarray, 635/667 nm fluorescence (AID 1121).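 Also: score merges feature fluorescence read at 667 nm with its signal to noise.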 The note with it: higher = more signal.
The target of experiment [4] is Carbonic anhydrase 2 (Homo sapiens) (UniProt P00918). Briefly: CAII small-molecule binders, profiling panel, biochemical, small-molecule microarray, Alexa647-labelled CAII (AID 1122). The note with it: CAII-A647 binding fluorescence, higher = more signal.
Experiment [5] can be described thus: COS7 lysate on small-molecule microarray, probe aHis, 635 nm (AID 1123).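 Also: z-score combines 667nm fluorescence intensity with signal-to-noise per printed compound spot.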 The note with it: COS7 cell lysate, fluorescence, higher = more signal.
Experiment [6] can be described thus: compound binding in COS7 lysate, probe aLAP1, primary screen, cell lysate, small-molecule microarray (AID 1124).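 Also: lysate comes from COS7 cells expressing LAP1 and is applied at 0.3 µg/mL; score merges spot fluorescence near 667 nm with signal-to-noise over triplicate slides.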 The following applies: probe aLAP1, fluorescence, higher = more signal.
The test system of a further experiment is Sam68 (KHDRBS1). Kind of experiment: Sam68 small-molecule binders, primary screen, biochemical, small-molecule microarray, 635 nm fluorescence (AID 1125).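 Also: score merges 667 nm channel intensity with signal to noise over triplicate slides.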 The note with it: small-molecule microarray binding, higher = more signal.
Experiment [7] relates to Chordin-like protein 2 (CHRDL2). Briefly: CHRDL2 small-molecule binders, primary screen, biochemical, small-molecule microarray, 635 nm fluorescence (AID 1126).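 Also: printed compound slides probed with Chrdl2 protein at 4 µg/mL for 1 h at 4 C; score merges 667 nm emission intensity with signal to noise over three replicate slides.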 The note with it: small-molecule microarray binding, fluorescence 635 nm; higher = more signal.
Experiment [8] addresses Concanavalin-A (Canavalia ensiformis) (UniProt P02866). Briefly: ConA small-molecule binders, primary screen, artefact control for SMM control protein annotation, biochemical, small-molecule microarray, Alexa647 label, 635 nm (AID 1127).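 Also: z combines 667 nm emission intensity with signal-to-noise across three replicate slides.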 The following applies: ConA-A647 binding fluorescence, higher = more signal.

Active and inactive are the calls of the source.

Chain of Albumin (Bos taurus) (P02769 whole entry, looked up): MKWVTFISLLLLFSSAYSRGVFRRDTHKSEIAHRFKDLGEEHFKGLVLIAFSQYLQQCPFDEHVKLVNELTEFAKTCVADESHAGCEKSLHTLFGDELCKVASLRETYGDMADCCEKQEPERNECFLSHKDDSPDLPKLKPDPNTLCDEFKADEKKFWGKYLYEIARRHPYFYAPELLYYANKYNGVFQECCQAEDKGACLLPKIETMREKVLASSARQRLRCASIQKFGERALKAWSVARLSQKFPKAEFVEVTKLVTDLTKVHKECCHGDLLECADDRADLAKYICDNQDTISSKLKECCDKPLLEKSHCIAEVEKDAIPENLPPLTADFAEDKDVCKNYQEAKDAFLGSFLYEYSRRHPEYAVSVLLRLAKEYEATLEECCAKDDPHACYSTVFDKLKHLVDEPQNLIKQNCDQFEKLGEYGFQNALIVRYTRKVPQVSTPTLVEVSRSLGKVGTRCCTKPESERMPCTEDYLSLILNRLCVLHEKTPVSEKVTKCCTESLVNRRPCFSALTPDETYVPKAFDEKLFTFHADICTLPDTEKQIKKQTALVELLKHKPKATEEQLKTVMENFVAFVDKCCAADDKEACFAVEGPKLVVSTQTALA
Chain of Concanavalin-A (Canavalia ensiformis) (P02866 whole entry, looked up): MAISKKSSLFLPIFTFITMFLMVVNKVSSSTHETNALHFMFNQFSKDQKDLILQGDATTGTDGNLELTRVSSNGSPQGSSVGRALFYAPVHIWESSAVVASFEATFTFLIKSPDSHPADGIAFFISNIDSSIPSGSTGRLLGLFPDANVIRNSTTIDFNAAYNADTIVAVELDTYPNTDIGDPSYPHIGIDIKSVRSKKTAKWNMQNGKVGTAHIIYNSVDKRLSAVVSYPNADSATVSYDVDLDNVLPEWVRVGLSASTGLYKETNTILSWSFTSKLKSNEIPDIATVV

Take `C=CCN1Cc2ccccc2C[C@]2(N=C(c3ccc(OCCCO)cc3)O[C@@H]2c2ccccc2)C1=O`: the composite z-score in the experiment with Albumin (Bos taurus) worked out at 0.025; in experiment [2] it was 0.0276; in experiment [3] it was 0.101; in [4], 0.605; in [5], 2.42; in [6], 0.75. Besides, the composite z-score in the experiment with Sam68 (KHDRBS1) is 1.3; in [7], 1.14; in experiment [8], 1.18. The composite Z-score in experiment [1] was 0.862 (inactive).

As for `COc1ccc(C#Cc2ccc3c(c2)[C@]2(C(=O)N3)[C@H](c3ccc(OCCO)cc3)N3[C@H](c4ccccc4)[C@H](c4ccccc4)OC(=O)[C@H]3[C@@H]2C(=O)Nc2nc3ccccc3s2)cc1`, the composite z-score in the experiment with Albumin (Bos taurus) is 0.562; in experiment [2] it was 0.217; in experiment [3], -0.0267; in [4] it was 0.645; in experiment [5] it was 2.22; in [6], 0.534. The composite z-score was determined as 1.29 with Sam68 (KHDRBS1), 0.57 in [7] and 1.13 in experiment [8]. In addition, the composite Z-score in experiment [1] is -0.0127 (inactive).

On to `COc1ccc(C#Cc2ccc3c(c2)[C@]2(C(=O)N3)[C@H](C(=O)N3CCc4cc(OC)c(OC)cc4C3)[C@H]3C(=O)O[C@H](c4ccccc4)[C@H](c4ccccc4)N3[C@@H]2c2ccc(OCCO)cc2)cc1`, for which the composite z-score with Albumin (Bos taurus) was -0.0155; in experiment [2] it was 0.0762; in experiment [3], -0.0859; in experiment [4], 0.136; in experiment [5] it was 1.19; in experiment [6], 0.351. The figures for the composite z-score (in the experiment on Sam68 (KHDRBS1); in [7]; in experiment [8]) were 1.24, 0.523 and 1.07, respectively. Also, in [1], the composite Z-score is 0.289 (inactive).

As for `C=CCOC(=O)[C@@H]1[C@H]2C(=O)O[C@H](c3ccccc3)[C@H](c3ccccc3)N2[C@H](c2ccc(OCCOC(=O)[C@H]3C[C@H]4C(=O)N[C@@H](CC(C)C)C(=O)N4[C@H]3c3cccc(OCCO)c3)cc2)[C@@]12C(=O)Nc1ccc(I)cc12`, the composite z-score is -0.413 in the experiment with Albumin (Bos taurus); 0.19 in experiment [2]; -0.0424 in experiment [3]; 0.35 in experiment [4]; 1.48 in [5]; 0.334 in experiment [6]. For the same molecule, the composite z-score is 1.29 with Sam68 (KHDRBS1), 1.04 in [7] and 1.14 in experiment [8]. Further, the composite Z-score in [1] is -0.367 (inactive).

`Cn1c2c(c3ccccc31)C(=O)C1NC2C=CC1(C)C(=O)OCc1ccccc1` (stereo not given): the composite z-score with Albumin (Bos taurus) is 0.445; in experiment [2] it was -0.242; in experiment [3], -0.166; in [4] it was 0.682; in experiment [5], 1.77; in [6] it was 1.46. Moreover, the composite z-score with Sam68 (KHDRBS1) was 1; in experiment [7], -2.55; in experiment [8], 0.909. Besides, the composite Z-score in experiment [1] was -0.0597 (inactive).

Consider `COCCOC(=O)N1C(=O)[C@@]2(c3cc(C#Cc4ccc(OC)cc4)ccc31)[C@H](c1ccc(O)cc1)N1[C@H](c3ccccc3)[C@H](c3ccccc3)OC(=O)[C@H]1[C@@H]2C(=O)N1CCN(c2ncccn2)CC1`, for which the composite z-score with Albumin (Bos taurus) is 0.303; in experiment [2] it was 0.0486; in experiment [3], -0.0956; in experiment [4], 0.395; in experiment [5], 1.48; in experiment [6] it was 0.406. For the same molecule, the composite z-score with Sam68 (KHDRBS1) is 1.2; in experiment [7], -0.126; in experiment [8] it was 0.657. Also, the composite Z-score in experiment [1] is -0.321 (inactive).

With `COCCCNC(=O)[C@]1(Cc2ccccc2N=[N+]=[N-])N=C(c2ccc(OCCCO)cc2)O[C@@H]1c1ccccc1CN=[N+]=[N-]`, the composite z-score with Albumin (Bos taurus) turned out to be 0.522; in [2], 0.523; in experiment [3], 0.202; in experiment [4], 0.398; in experiment [5], 2.51; in [6], 0.561. The composite z-score in the experiment with Sam68 (KHDRBS1) turned out to be 1.12; in experiment [7], 0.228; in [8], 1.13. Besides, the composite Z-score in [1] was 0.0955 (inactive).

Regarding `O=C(NCc1ccccc1)[C@@H]1c2ccccc2C(=O)N(Cc2cc(F)cc(C(F)(F)F)c2)[C@H]1c1ccc(CO)cc1`, the composite z-score was 0.491 with Albumin (Bos taurus); -0.0477 in experiment [2]; -0.124 in experiment [3]; 0.589 in [4]; 1.67 in experiment [5]; 0.662 in experiment [6]. Moreover, the figures for the composite z-score (with Sam68 (KHDRBS1); in experiment [7]; in experiment [8]) were 1.27, 0.161 and 0.769, respectively. Further, in experiment [1], the composite Z-score is 0.318 (inactive).

For the molecule `O=C1OCCC/C=C\[C@H]2OC34C=CCN(Cn5nnc6ccccc65)C(=O)[C@H]3N(CCCO)C(=O)[C@@H]4C12` (stereo not given in full), the composite z-score is -1.38 with Albumin (Bos taurus); -0.306 in experiment [2]; -0.112 in experiment [3]; 0.896 in experiment [4]; 1.82 in [5]; 0.888 in experiment [6]. Moreover, the values for the composite z-score (in the experiment on Sam68 (KHDRBS1); in experiment [7]; in [8]) were 0.301, -2.21 and -0.946, respectively. In experiment [1], the composite Z-score was -0.774 (inactive).

Turning to `COC(=O)C(CC#Cc1ccc2c(c1)[C@]1(C(=O)N2)[C@H](C(=O)N2CCCCCCC2)[C@H]2C(=O)O[C@H](c3ccccc3)[C@H](c3ccccc3)N2[C@@H]1c1ccccc1OCCO)C(=O)OC`, the composite z-score with Albumin (Bos taurus) came out at 0.678; in [2], 2.26; in [3], 1.16; in experiment [4], 1.08; in experiment [5], 5.41; in experiment [6], 1.58. The composite z-score worked out at 1.32 with Sam68 (KHDRBS1), 1.68 in experiment [7] and 0.916 in [8]. Besides, the composite Z-score in experiment [1] was 10.6 (active).

`COc1ccc([Si](C)(C)[C@@H]2[C@@H](CCn3cc([C@H](O)c4ccccc4)nn3)O[C@]3(C(=O)N(C)c4ccccc43)[C@H]2C)cc1`: the composite z-score in the experiment with Albumin (Bos taurus) was 0.718; in experiment [2], -0.175; in experiment [3], -0.19; in experiment [4] it was 0.494; in [5], 0.613; in experiment [6], 0.0014. Also, the composite z-score is 0.302 with Sam68 (KHDRBS1), -0.13 in [7] and 0.44 in experiment [8]. For the same molecule, the composite Z-score in [1] was 0.19 (inactive).
